GC-B act: GC-B (human) receptor activation; P20594; HEK293-GC-B cells, CNP EC30, cGMP TR-FRET; 0% at EC30 CNP, 100% saturating CNP; activation, % at 10 µM; 0.11% of 370,000 active;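 active = activation at 10 µM reaching about 35% in either raw or pattern-adjusted values, limit read from the data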
Target sequence (P20594 whole entry, looked up): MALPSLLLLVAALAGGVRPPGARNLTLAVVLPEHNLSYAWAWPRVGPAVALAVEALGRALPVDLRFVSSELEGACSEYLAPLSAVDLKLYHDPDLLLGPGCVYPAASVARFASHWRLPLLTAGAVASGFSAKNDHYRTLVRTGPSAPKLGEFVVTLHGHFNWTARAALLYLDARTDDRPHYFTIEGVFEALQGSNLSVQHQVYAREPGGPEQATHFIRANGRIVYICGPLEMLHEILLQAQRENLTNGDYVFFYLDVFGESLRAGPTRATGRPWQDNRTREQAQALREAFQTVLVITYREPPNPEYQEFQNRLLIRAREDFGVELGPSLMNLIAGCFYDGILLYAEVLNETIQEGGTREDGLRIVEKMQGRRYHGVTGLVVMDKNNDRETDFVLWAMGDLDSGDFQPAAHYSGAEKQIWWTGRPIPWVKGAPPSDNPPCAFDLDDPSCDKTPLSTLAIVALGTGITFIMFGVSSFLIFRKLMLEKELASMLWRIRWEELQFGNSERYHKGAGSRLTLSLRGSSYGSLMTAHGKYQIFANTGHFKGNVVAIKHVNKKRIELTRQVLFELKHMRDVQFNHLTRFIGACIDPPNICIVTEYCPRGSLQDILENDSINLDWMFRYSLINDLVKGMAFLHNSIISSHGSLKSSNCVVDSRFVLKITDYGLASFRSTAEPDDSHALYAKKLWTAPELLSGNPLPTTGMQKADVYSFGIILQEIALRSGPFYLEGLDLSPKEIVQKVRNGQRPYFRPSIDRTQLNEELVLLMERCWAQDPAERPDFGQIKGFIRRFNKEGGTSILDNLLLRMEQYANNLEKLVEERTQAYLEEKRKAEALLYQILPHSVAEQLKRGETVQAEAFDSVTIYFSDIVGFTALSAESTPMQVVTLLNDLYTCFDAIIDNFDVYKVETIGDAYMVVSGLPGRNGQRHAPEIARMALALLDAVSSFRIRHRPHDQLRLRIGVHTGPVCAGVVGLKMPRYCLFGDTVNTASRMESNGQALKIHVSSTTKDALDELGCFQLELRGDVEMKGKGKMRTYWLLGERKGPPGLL
HSF1 inhib: HSF1 inhibition; 0.77% of 300,000 active; NIH3T3-HGL HSE-luciferase, MG132-induced, luminescence 8 h; stronger effect = lower value; AID 2098; activity change, negative = inhibition, % at 7.5 µM (by protocol);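 active = more than half of replicate wells show activity change below -50%, luminescence cut by over half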;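 note: luciferase reports HSF-1 transcriptional activity via heat shock element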
Dyrk1A ADPGlo: inhibitors of rat Dyrk1A kinase | Q63470 | ADP-Glo luminescence, NFATc1 peptide | inhibition, % at 12.5 µM | 0.43% of 310,000 active | AID 504441; in the data active = inhibition above about 50%
HSF1 activator: increases HSF-1 driven luciferase reporter signal; NIH3T3-HGL HSF-1 luciferase reporter, MG132, 8 h; 100% = twice DMSO control signal; activation, % at 9 µM; 1.7% of 300,000 active;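 active = mean replicate activation of at least 50% with a set share of replicates each reaching 50%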
aDG glyco up: increases alpha dystroglycan glycosylation; Pro5-aDG cells, alpha-DG glycosylation AlphaScreen (IIH6); 0% Pro5, 100% B10-LARGE cell signal; activation, % at 10 µM; 0.22% of 360,000 active; AID 624168;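 active = activation of at least 8% versus controls, or a plate z-score of at least 8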;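 note: Pro5 are CHO cells carrying HIG-tagged alpha-DG that lacks glycosylation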
GC-A act: GC-A (human) enzyme activation; P16066; HEK293 GC-A cells, cGMP TR-FRET, EC30 ANP; 0% at EC30 ANP, 100% saturating ANP; activation, % at 10 µM; 0.14% of 370,000 active; AID 1671463; in the data active = activation above about 40%
Each line names hits and unclear results; the compound was inactive in the other large screens. Most compounds without a hit are left out; they make up all but 2.5% or so of the library.

C/C(=N\O)C1CCCCC1	HSF1 inhib -57 (no result: GC-B act, Dyrk1A ADPGlo, aDG glyco up, GC-A act)
COc1cc(C(c2c(C)[nH][nH]c2=O)c2c(C)[nH][nH]c2=O)ccc1OCc1ccc([N+](=O)[O-])cc1	HSF1 activator 205
CCCC1=C(C(=O)OCC)C(/C=C/c2ccccc2)n2ncnc2N1 (stereo unspecified)	GC-A act 44.8
COC(=O)c1ccc(OC(=O)CS(=O)c2ccccc2[N+](=O)[O-])cc1 (stereo unspecified)	none
CCOC(=O)C1CCCN(C(=O)c2sc3nc(C)nc(N(CC)CC)c3c2C)C1 (stereo unspecified)	HSF1 activator 57
CCN(CC)CCCN1C=C2C(=O)C(C)(OC(=O)CCC(=O)OC)C(=O)C=C2C=C1C1CC1 (stereo unspecified)	none
C(/C=C/c1ccccn1)=C\c1ccccc1	HSF1 activator 61
Cc1ccc(N2C(=O)c3cccc4c([N+](=O)[O-])ccc(c34)C2=O)c2cccnc12	GC-B act 41
Cn1cc([N+](=O)[O-])c(C(=O)Nc2ccc(Br)cn2)n1	HSF1 activator 53
O=C(CCCCCn1c(=S)[nH]c2cc3c(cc2c1=O)OCO3)N1CCN(C(=O)c2ccco2)CC1	HSF1 inhib -67
CC(=O)N1CSCC1C(=O)NNS(=O)(=O)c1cccc(C(F)(F)F)c1 (stereo unspecified)	HSF1 activator 75
O=C(Oc1cc(=O)oc2c1c(=O)n1c3c(cccc23)CC1)c1ccc(F)cc1	HSF1 inhib -67 (no result: Dyrk1A ADPGlo)
COC(=O)[C@H](CCSC)NC(=O)c1cccnc1SC	none
O=C(Nc1cccc(Cl)c1)Nc1ccccc1C(=O)O	none
CN(C(=O)Cc1ccccc1)n1cnnc1	none
Cc1c(C(=O)NCc2cccc(C(F)(F)F)c2)sc(=O)n1Cc1ccc(S(=O)(=O)N(C)C)cc1	none (no result: HSF1 inhib, Dyrk1A ADPGlo, HSF1 activator)
CCC1COCCS(=O)(=O)N1Cc1ccccc1C (stereo unspecified)	HSF1 inhib -61
CCOC(=O)C(=O)/C(C#N)=C/Nc1ccccc1	HSF1 activator 52
COc1ccc(C2CC(c3ccc4ccccc4c3OC(C)=O)=NN2C(C)=O)cc1 (stereo unspecified)	HSF1 activator 93.7
Cc1ccc(F)cc1NC(=O)CN1CCN(Cc2ccccc2)CC1	none
CCOc1ccc(NC(=O)CCC(=O)Nc2cc(OC)c(NC(=O)c3ccco3)cc2OC)cc1	none
Oc1ccc2ccccc2c1CN1CCN(C/C=C/c2ccccc2)CC1	HSF1 activator 185
COc1cc(-c2cc3nc(NC4CCCCC4)ccn3n2)cc(OC)c1OC	none (no result: HSF1 inhib, Dyrk1A ADPGlo, HSF1 activator)
C/C=C/c1ccc(OCCCNC(C)CC)c(OC)c1 (stereo unspecified)	none
O=C(NCCNc1ccc(Cl)cc1[N+](=O)[O-])c1ccccc1F	HSF1 activator 50.9
Cc1sc2nc(C)n(/N=C/c3ccc(O)cc3O)c(=O)c2c1C	HSF1 activator 63.4
CCOC(=O)c1sc(NC(=O)CN2CCN(c3ccc(OC)cc3)CC2)nc1C	none
CCc1ccc(OCC(=O)NNC(=O)c2cc3ccccc3o2)cc1	none
CC(=O)c1ccc(NC(=O)Nc2cccc(Cl)c2)cc1	HSF1 activator 67
C/C(=N\NC(=O)c1cccc(N/N=C(\C)c2ccco2)c1)c1ccco1	none
C/C(=N\NC(=O)c1cccc(N/N=C(\C)c2cc(O)ccc2O)c1)c1cc(O)ccc1O	HSF1 activator 64
c1ccc(NN(Cc2ccccn2)c2ccccc2)cc1	none (no result: HSF1 inhib, Dyrk1A ADPGlo, HSF1 activator)
Cn1cc([N+](=O)[O-])c(C(=O)Nc2nccs2)n1	HSF1 activator 77
Cc1ccc(-c2nc3ccc(Cl)cn3c2Cc2cccc(F)c2)cc1	none (no result: HSF1 inhib, Dyrk1A ADPGlo, HSF1 activator)
CNC(=O)C1CC(=O)N(c2ccc(OCC(=O)N3CCCC3)cc2)C1 (stereo unspecified)	HSF1 activator 54
COc1ccc(CCNC(=O)c2cccc([N+](=O)[O-])c2)cc1OC	HSF1 inhib -87
CC1CC(=O)Nc2ccc([N+](=O)[O-])cc2N1C (stereo unspecified)	none
Oc1ccc(Cl)cc1CNn1cnnc1	none
CC1CC(=O)Nc2cc([N+](=O)[O-])ccc2N1 (stereo unspecified)	HSF1 inhib -89
O=c1c2ccccc2nc(SCc2cn3ccsc3n2)n1-c1ccccc1	HSF1 activator 64.6
O=C(Nc1cccc(O)c1)c1cc(-c2ccccc2Cl)on1	HSF1 inhib -58
COCCCN1CCc2[nH]c(=S)[nH]c(=O)c2C1	HSF1 activator 58
Cc1cccc(Nc2nc(-c3ccc4c(c3)OCCO4)cs2)c1	HSF1 inhib -54
CCOC(=O)C(=COC(=O)c1ccccc1)NC(=O)Cc1ccccc1	none (no result: HSF1 inhib, Dyrk1A ADPGlo, HSF1 activator)
COc1cc(OC)c(OC)cc1/C=N/Nc1nc2ccccc2[nH]1	HSF1 activator 267
Cc1onc(-c2ccccc2)c1C(=O)NCC(=O)Nc1cc(Cl)ccc1Cl	none (no result: HSF1 inhib, Dyrk1A ADPGlo, HSF1 activator)
CCOC(=O)C(=CNc1ccc(S(N)(=O)=O)cc1)C(=O)OCC	none
CCOc1ccccc1N1C(=O)c2cccnc2C1=O	none
Cn1c(SCC(=O)NNC(=O)Nc2ccc(Cl)cc2)nnc1-c1ccccc1	HSF1 activator 56 (no result: Dyrk1A ADPGlo, aDG glyco up)
CN(C)Cc1ccccc1	none (no result: HSF1 inhib, Dyrk1A ADPGlo, HSF1 activator, aDG glyco up)
CON(Cc1ccccc1)S(=O)(=O)c1ccccc1Br	none (no result: HSF1 inhib, Dyrk1A ADPGlo, HSF1 activator, aDG glyco up)
CSc1c(SCc2ccccc2)cnn(-c2ccccc2)c1=O	none
Cc1ccc(C2Nc3ccc4ccccc4c3C3=C2C(=O)CC(C)(C)C3)o1 (stereo unspecified)	HSF1 activator 86
CCCc1nnc(NC(=O)CCC(=O)N2CCN(Cc3cc(F)ccc3OC)CC2)s1	none
C=CCN1C(C(=O)OC)CN(Cc2cn(Cc3ccc(OC)cc3)nn2)CCS1(=O)=O (stereo unspecified)	none (no result: HSF1 inhib, Dyrk1A ADPGlo, HSF1 activator, aDG glyco up)
Cc1ccc(NC(=O)c2cc(N3C(=O)C=CC3=O)ccc2Cl)cc1C	HSF1 activator 60
Cc1ccc(C)c(NC(=O)COC(=O)c2cccc(S(=O)(=O)N3CCCCC3)c2)c1	none
CC(=O)OCC(=O)N1N=C(c2ccc3ccccc3c2)CC1c1ccccc1 (stereo unspecified)	HSF1 activator 52.8
Cc1nn(C)c(C)c1/C=N/NC(=O)C(C)(C)Oc1ccc(Cl)cc1	none
Cc1[nH]nc2c1C(c1ccco1)C(C#N)=C(N)O2 (stereo unspecified)	none
O=C(Nc1cccc(Br)c1)c1ccc(OC2CSC2)cc1	HSF1 activator 51 (no result: GC-B act, Dyrk1A ADPGlo, aDG glyco up, GC-A act)
CCOC(=O)CC(=O)CSc1ccc2nnc(-c3ccccc3)n2n1	none
c1ccc2c(-c3nc(-c4ccncc4)no3)cccc2c1	HSF1 activator 78
COc1ccc(/C=N/Nc2nc3ccccc3[nH]2)cc1OC	HSF1 activator 369
CC(C)NC(=O)NC(=O)CSc1ncc(C(F)(F)F)cc1Cl	none
Cc1cc(C)[n+](-c2ccc(C(C)C)cc2)c2[nH]c(=O)[nH]c(=O)c12	none

High-throughput results (PubChem)
